Shown is part of a subset that was picked to be rich in hits.
HT1080 IDH1KD tx = toxicity to HT-1080 IDH1 knockdown cells (counter line); HT-1080 IDH1 knockdown viability, ATP luminescence, 48 h; Potency, µM (highest dose often 46.1 µM), hits mostly cytotoxic; 2% of 360,000 active
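Luminescent ATP read-out (CellTiter-Glo, 10 min at room temperature) after 48 h compound exposure at 37 °C gave viability of IDH1-knockdown HT-1080 cells. Activity was normalised to DMSO and cell-free wells, then fitted as concentration-response curves.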
IL-1B inflam inh = inhibitors of inflammasome signaling (IL-1 beta secretion) | THP-1 LPS/ATP IL-1B secretion, AlphaLISA, 16 h; stronger effect = lower value | activity change, % at 57.5 µM | 4.7% of 360,000 active; in the data active = activity change below about -50%; inconclusive = mostly about -30% to -49%
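THP-1 cells pretreated 1 hr with compounds (up to 57.5 uM final), then stimulated with LPS (250 ng/mL final) plus ATP (1.25 mM final); secreted IL-1B measured by AlphaLISA after 16 hr, decreased signal indicating inhibition.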
ALOX12 inh = inhibitors of human 12S-lipoxygenase ALOX12 | P18054 | purified 12hLO, xylenol orange hydroperoxide absorbance | Potency, µM (doses to about 108 µM), hits mostly inhibitors | 1.1% of 580,000 active | AID 1671190
Target sequence (P18054 whole entry, looked up): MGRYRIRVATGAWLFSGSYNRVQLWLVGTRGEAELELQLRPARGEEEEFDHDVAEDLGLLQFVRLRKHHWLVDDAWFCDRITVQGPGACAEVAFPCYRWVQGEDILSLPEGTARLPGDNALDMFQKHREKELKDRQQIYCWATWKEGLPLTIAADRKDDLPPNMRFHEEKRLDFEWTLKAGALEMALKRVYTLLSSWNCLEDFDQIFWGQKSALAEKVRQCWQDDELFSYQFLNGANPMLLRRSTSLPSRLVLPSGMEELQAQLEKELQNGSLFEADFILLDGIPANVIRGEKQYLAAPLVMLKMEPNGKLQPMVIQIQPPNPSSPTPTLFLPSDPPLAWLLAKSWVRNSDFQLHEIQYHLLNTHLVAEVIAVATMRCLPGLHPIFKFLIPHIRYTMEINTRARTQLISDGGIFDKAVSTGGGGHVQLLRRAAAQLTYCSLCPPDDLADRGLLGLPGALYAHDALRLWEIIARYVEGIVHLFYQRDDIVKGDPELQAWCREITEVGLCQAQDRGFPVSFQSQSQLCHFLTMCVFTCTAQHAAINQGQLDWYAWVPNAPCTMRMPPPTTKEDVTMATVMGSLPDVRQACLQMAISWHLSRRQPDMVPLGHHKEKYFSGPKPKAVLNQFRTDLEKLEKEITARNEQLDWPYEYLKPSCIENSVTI
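Purified human 12hLO at 150 nM in 25 mM Hepes, 0.01% Triton X-100, pH 7.0, preincubated 15 min at room temperature with compound. Reaction started with 40 uM arachidonic acid, 30 min at room temperature. Hydroperoxide measured by Fe-xylenol orange, 573/405 nm absorbance ratio.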
HT1080-NT tox = kills 2HG-producing HT-1080-NT fibrosarcoma cells; HT-1080-NT fibrosarcoma viability, CellTiter-Glo ATP luminescence, 48 h; Potency, µM (doses to about 46.1 µM), usual class: cytotoxic; 1.6% of 360,000 active; AID 686970;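 note: NT is the 2HG producing partner of a matched IDH1 knockdown line; nearly all actives have a fitted effect of over 55% in size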
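Read-out is CellTiter-Glo luminescence after 10 minutes at room temperature, following 48 hours' compound treatment of HT-1080-NT cells (750 cells/well, RPMI, 5% FBS, 37 degrees C).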
DT40 TDP1 no CPT = qHTS for Inhibitors of human tyrosyl-DNA phosphodiesterase 1 (TDP1): qHTS in cells in absence of CPT. DT40 Tdp1-/- hTDP1 cells, no CPT, ATP luminescence, 48 h. Potency, µM (titrated, usually from 46.2 µM), usual class: inhibitors. 15% of 420,000 active; note: nearly all actives have a fitted effect of over 55% in size
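Luminescent ATP content (CellTiter-Glo) served as the growth readout. Knockout chicken DT40 cells expressing human TDP1 were exposed to compounds without camptothecin for a minimum 48 hr at 37 °C.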
TDP1 cell CPT = DT40-hTDP1 cell growth loss with CPT; chicken DT40 Tdp1-/-;hTDP1 cells + 20 nM CPT, ATP luminescence, 48 h; Potency, µM (series often up to 46.2 µM), hits mostly inhibitors; 12% of 420,000 active; AID 686979; note: nearly all actives have a fitted effect of over 55% in size
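Chicken DT40 Tdp1-/- cells complemented with human TDP1, 400 cells/well, exposed to compounds plus 20 nM camptothecin for at least 48 h at 37 C; viability read as ATP content by CellTiter-Glo luminescence.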
Of the large screens only hits and unclear results are named; the others gave an inactive call. Unless noted, calls come from the whole dose curve; as a rule, active = well fitted curve in the direction sought with a large enough effect; inconclusive = small, poorly fitted or top-dose-only effect, or another doubt; inactive = no such curve, though single readings can be large; an effect the other way counts as inactive or inconclusive.

CCOc1ccc(CCNC(=O)c2ccc(CS(=O)(=O)c3ccccc3C)o2)cc1OCC	DT40 TDP1 no CPT 15µM, TDP1 cell CPT inconclusive (no result: HT1080 IDH1KD tx, IL-1B inflam inh, HT1080-NT tox)
CCOC(=O)c1c(C)n(Cc2ccc3c(c2)OCO3)c2ccc(O)cc12	HT1080 IDH1KD tx inconclusive, ALOX12 inh inconclusive, DT40 TDP1 no CPT inconclusive, TDP1 cell CPT inconclusive
CCCn1c(C)c(C(=O)OCc2ccccc2)c2cc(O)ccc21	ALOX12 inh 35µM (no result: HT1080 IDH1KD tx, IL-1B inflam inh, HT1080-NT tox, DT40 TDP1 no CPT, TDP1 cell CPT)
Cc1ccc2c(Cl)cc(Cl)c(OCC(=O)N(C(C)C)C(C)C)c2n1	DT40 TDP1 no CPT 18.4µM, TDP1 cell CPT 16.4µM
CCOC(=O)c1c(C)n(COCCO)c2ccc(O)cc12	none
COC(=O)C1=C(c2ccc(Cl)c(C(F)(F)F)c2)C[C@@H]2CC[C@H]1N2C(=O)NCCOc1ccc(OC)cc1	HT1080 IDH1KD tx inconclusive, IL-1B inflam inh -63, HT1080-NT tox inconclusive, DT40 TDP1 no CPT inconclusive, TDP1 cell CPT inconclusive (no result: ALOX12 inh)
Cc1ccccc1C(Cn1ccnc1-c1cnc[nH]1)N(C)C (configuration not stated)	none (no result: HT1080 IDH1KD tx, IL-1B inflam inh, HT1080-NT tox, DT40 TDP1 no CPT, TDP1 cell CPT)
CCCNC(=O)N1[C@H]2CC[C@@H]1C(C(=O)OC)=C(c1ccc(Cl)c(C(F)(F)F)c1)C2	DT40 TDP1 no CPT 15µM, TDP1 cell CPT 16µM
O=C1NCN(c2ccccc2)C12CCN(C(c1cc3ccccc3o1)c1nnnn1-c1ccc3c(c1)OCCO3)CC2 (configuration not stated)	ALOX12 inh inconclusive, DT40 TDP1 no CPT 23.1µM, TDP1 cell CPT 20.6µM
COC(=O)C1=C(c2cccc(C#N)c2)C[C@@H]2CC[C@H]1N2C(=O)NCc1cc(C)oc1C(F)(F)F	DT40 TDP1 no CPT inconclusive, TDP1 cell CPT inconclusive
CCn1cc(C(=O)N(Cc2ccc(F)cc2)C2CC2)c2ccccc21	none (no result: HT1080 IDH1KD tx, IL-1B inflam inh, HT1080-NT tox, DT40 TDP1 no CPT, TDP1 cell CPT)
CCOc1ccccc1C(=O)N1CCC2(CC1)c1nccn1-c1ccccc1CN2C	none (no result: HT1080 IDH1KD tx, IL-1B inflam inh, HT1080-NT tox, DT40 TDP1 no CPT, TDP1 cell CPT)
O=C(NN=Cc1ccc2c(c1)CCC2)c1cccc([N+](=O)[O-])c1	DT40 TDP1 no CPT inconclusive, TDP1 cell CPT inconclusive
COC(=O)C1=C(c2ccc(-c3ccccc3)c(F)c2)C[C@@H]2CC[C@H]1N2C(=O)NCc1cc(C)oc1C(F)(F)F	ALOX12 inh inconclusive, DT40 TDP1 no CPT 15µM, TDP1 cell CPT inconclusive
CC1(C)CC[C@]2(C)CC[C@]3(C)C4C[C@@H]5OO[C@@]6(O5)C(CCCC6(C)C)[C@]4(C)CC[C@@]3(C)C2C1 (some centres not stated)	DT40 TDP1 no CPT 5.2µM, TDP1 cell CPT 8.2µM (no result: ALOX12 inh)
CN=CNc1ccc(C)cc1C	none (no result: HT1080 IDH1KD tx, IL-1B inflam inh, HT1080-NT tox, DT40 TDP1 no CPT, TDP1 cell CPT)
C#C[C@H]1CN2CC[C@H]1C[C@@H]2CNS(=O)(=O)c1cccc(C#N)c1	none (no result: HT1080 IDH1KD tx, IL-1B inflam inh, HT1080-NT tox, DT40 TDP1 no CPT, TDP1 cell CPT)
O=C1NCN(c2ccccc2)C12CCN(C(c1nnnn1-c1ccc3c(c1)OCCO3)C1CC1)CC2 (configuration not stated)	HT1080 IDH1KD tx inconclusive, HT1080-NT tox inconclusive, DT40 TDP1 no CPT 13µM, TDP1 cell CPT 23.1µM
COc1ccc(-n2nnnc2C(C2CC2)N2CCC3(CC2)C(=O)NCN3c2ccccc2)cc1 (configuration not stated)	DT40 TDP1 no CPT inconclusive, TDP1 cell CPT inconclusive
NS(=O)(=O)c1ccc(CCNc2nn3c(-c4ccc(F)c(Cl)c4)cnc3s2)cc1	HT1080 IDH1KD tx 11.6µM, IL-1B inflam inh inconclusive, HT1080-NT tox inconclusive, DT40 TDP1 no CPT 23.1µM, TDP1 cell CPT 16.4µM
C[C@H]1CCCC(=O)CCCCCc2cc(O)cc(O)c2C(=O)O1	HT1080 IDH1KD tx inconclusive, HT1080-NT tox inconclusive, DT40 TDP1 no CPT 18.4µM, TDP1 cell CPT inconclusive
O=C(NN=Cc1ccc(O)c(O)c1)c1ccccc1	DT40 TDP1 no CPT 23.1µM, TDP1 cell CPT 23.1µM (no result: ALOX12 inh)

Bioassay records deposited in PubChem BioAssay by National Center for Advancing Translational Sciences (NCATS).
